# Screening data deposited in PubChem by National Center for Advancing Translational Sciences (NCATS).
# Sampled rows, rich in hits. Any-hit rate of the full collection: about 3.8%.
# OvCa metastasis = blocks SKOV3ip1 adhesion and invasion in omental model. AID 1963576. Potency, µM (doses to about 45.8 µM), usual class: inhibitors. 46,000 compounds, 0.1% hits. SKOV3ip1-GFP adhesion/invasion on 3D omental model, fluorescence; further: nearly all actives have a fitted effect of over 65% in size
#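 qHTS, 4-pt dose (0.36-46 umol/L); SKOV3ip1-GFP, 1,200 cells/well, no FBS; primary omental fibroblast/mesothelial co-culture 48 h pre-grown; 2 h RT + 16 h 37 C; PBS wash, 4% PFA; GFP count 488/509 nm.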
# DRV1 agonist = agonists of human resolvin D1 receptor DRV1 (GPR32); O75388; CHO-K1 GPR32 beta-arrestin PathHunter luminescence, 90 min; zero percent set by DMSO-only wells; activation, % at 76.9 µM; 48,000 compounds, 2.5% hits; AID 1346428;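 active means activation of at least 60% and not above a set upper limit, about 1 call in 100 departs from these limits; inconclusive means activation of 40% to 60%, or above that upper limit; inactive means activation under 40%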
# Target sequence (O75388 whole entry, looked up): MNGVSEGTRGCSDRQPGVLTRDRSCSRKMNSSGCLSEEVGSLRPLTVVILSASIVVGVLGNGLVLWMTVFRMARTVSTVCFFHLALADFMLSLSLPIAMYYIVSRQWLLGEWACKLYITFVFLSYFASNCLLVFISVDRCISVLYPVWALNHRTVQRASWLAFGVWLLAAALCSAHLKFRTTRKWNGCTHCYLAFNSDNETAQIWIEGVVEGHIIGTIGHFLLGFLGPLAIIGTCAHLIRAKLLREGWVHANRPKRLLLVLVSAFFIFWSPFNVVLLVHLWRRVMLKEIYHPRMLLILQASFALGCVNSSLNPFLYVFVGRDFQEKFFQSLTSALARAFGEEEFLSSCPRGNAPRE
#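 Luminescent readout of beta-Gal complementation quantifies ligand-induced beta-arrestin association with GPR32 in CHO-K1 cells; 90 min compound incubation at 37 °C, detection 1 h at room temperature.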
# TSG101-PTAP inh = inhibitors of HIV-1 PTAP binding to human TSG101, validation. AID 1347069. 44,000 tested, under 10 active. Potency, µM (series often up to 115 µM), actives largely listed as inhibitors. Fluorescence polarization, FITC-PTAP peptide/Tsg101, 20 min
#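 Read-out is FITC fluorescence polarization. Compounds were added to Tsg101 binding domain (10 uM final), then FITC-PTAP peptide (50 nM final), 20 min at r.t. Total S+P intensity flags fluorescent compounds.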
# GALK inh = inhibits human galactokinase; Potency, µM (highest dose often 57.5 µM), usual class: inhibitors; recombinant GALK, Kinase-Glo ATP luminescence, 1 h; AID 1347072; P51570; 44,000 tested, under 10 active
#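 5 nM GALK with 35 µM ATP and 100 µM galactose in HEPES pH 8.0, MgCl2, NaCl, DTT, BSA; 1 h RT reaction, remaining ATP detected by Kinase-Glo Plus luminescence after 10 min; qHTS concentration series.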
# B2AR arrestin ag = agonists recruiting beta-arrestin to human beta2-adrenergic receptor | 44,000 tested, under 10 active | AID 1347077 | Potency, µM (series often up to 46.1 µM), most hits filed as activators | P07550 | HTLA Tango cells, beta-arrestin recruitment, luciferase luminescence, 18 h
#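 Tango cell line, 1% FBS DMEM; cpd titration up to 46 microM; 18 hr, 37 degrees C, 5% CO2. Luciferin/ATP substrate mix added, 15 min RT, luminescence. %Activity, CRC fitting, curve-class categorization.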
# NTMT1 inhibitor = inhibitors of human N-terminal methyltransferase NTMT1; Q9BV86; NTMT1 MTase-Glo SAH luminescence, purified enzyme; Potency, µM (series often up to 114 µM), most hits filed as inhibitors; 59,000 compounds, 2.5% hits; AID 1645870; further: nearly all actives have a fitted effect of over 65% in size
# Target sequence (Q9BV86 whole entry, looked up): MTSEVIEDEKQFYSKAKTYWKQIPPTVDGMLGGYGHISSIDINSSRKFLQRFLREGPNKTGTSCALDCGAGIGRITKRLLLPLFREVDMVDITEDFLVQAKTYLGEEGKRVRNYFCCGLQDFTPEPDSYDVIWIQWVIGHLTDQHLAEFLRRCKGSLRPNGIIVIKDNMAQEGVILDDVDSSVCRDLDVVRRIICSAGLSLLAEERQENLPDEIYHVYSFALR
# A number is an active result; . = inactive; ? = inconclusive; / = not tested or not shown; ! = not confirmed by another sample. Unless noted, the call rests on the fitted dose curve; in most records, active means well fitted curve in the direction sought with a large enough effect; inconclusive means small, poorly fitted or top-dose-only effect, or another doubt; inactive means no such curve, though single readings can be large; an effect the other way counts as inactive or inconclusive.
SMILES,OvCa metastasis,DRV1 agonist,TSG101-PTAP inh,GALK inh,B2AR arrestin ag,NTMT1 inhibitor
Cc1oc(-c2ccccc2)nc1CNS(=O)(=O)c1ccc(Cl)cc1,.,115,.,.,.,.
CC(C)Cn1c(=O)c2ccccc2n2c(CCC(=O)N3CCN(c4ccccc4F)CC3)nnc12,.,.,.,.,.,.
COc1cc(C(=O)NC2CCN(C)CC2)ccc1Nc1ncc2c(n1)N(C1CCCC1)CC(F)(F)C(=O)N2C,/,/,/,/,/,28µM
CCCCOc1ccc(CC/C=C2\SC(=O)N(CCN)C2=O)cc1,/,/,/,/,/,50µM
CN(C)c1ccc(C(CNS(=O)(=O)c2ccc(F)cc2)N2CCCC2)cc1 (stereo unspecified),?,.,.,.,.,89.1µM
Cc1cc(C(=O)NCCc2ccc(Cl)cc2)c2c(C)nn(-c3ccccc3)c2n1,.,.,.,.,.,.
Cc1nc2c(c(C)nn2-c2ccccc2)c(C)c1CCC(=O)NCCc1ccccc1,.,.,.,.,.,.
COC(=O)c1nc(-c2cccc3ccccc23)oc1OC,/,/,/,/,/,.
C=Cc1ccc(Cn2c(=O)n(CC3CCC(C(=O)NC(C)C)CC3)c(=O)c3sccc32)cc1 (stereo unspecified),?,.,.,.,.,.
CC(C)OCCCn1c(SCC(N)=O)nc2c(sc3ccccc32)c1=O,.,115,.,.,.,.
COc1ccc(Nc2c3c(nc4nncn24)CCC3)cc1OC,.,93.3,.,.,.,.
O=C(CS(=O)(=O)c1cccc2nsnc12)Nc1ccc(F)cc1,.,.,.,.,.,.
Cc1ccc(Cn2cc(CCC(=O)NCC(C)c3ccccc3)c3ccccc32)cc1 (stereo unspecified),.,.,.,.,.,.
CC[C@@H]1C(=O)N(C)c2cnc(Nc3ccc(C(=O)NC4CCN(C)CC4)cc3OC)nc2N1C1CCCC1,.,/,/,/,/,25µM!
C=Cc1ccc(Cn2c(C(=O)O)c(CNCc3cccs3)c3ccc(C)cc32)cc1,.,96,.,.,.,.
COc1ccc(NC(=O)[C@H]2O[C@@H]3OC(C)(C)O[C@@H]3[C@H]3OC(C)(C)O[C@H]32)c(OC)c1,.,97,.,.,.,.
Cc1ccc(-n2nc3ccc(NC(=O)c4oc5ccc(C)cc5c4C)cc3n2)cc1,.,.,.,.,.,?
Cc1cc(Nc2ncnc3ccc(-c4ccc(CNCCS(C)(=O)=O)o4)cc23)ccc1Oc1ccn2ncnc2c1,.,/,/,/,/,22µM!
COc1cc(NC(=O)CC2C(=O)N(c3ccccc3)C(=O)N2Cc2ccc(F)cc2)cc(OC)c1 (stereo unspecified),.,.,.,.,.,.
CCOc1cc(N2CCC(O)CC2)ccc1Nc1ncc2c(n1)N(C)c1ccccc1C(=O)N2C,.,/,/,/,/,?
CCN1C(=O)CC(C(=O)Nc2ccc(OC)cc2)SC1=Nc1ccc(C)c(C)c1 (stereo unspecified),.,.,.,.,.,.
COc1ccc(C)c2sc(N3CCN(C(=O)c4ccco4)CC3)nc12,.,86.0,.,.,.,?
Cc1ccc2c(CNCc3ccc(C)o3)c(C(=O)O)n(Cc3ccc(F)cc3)c2c1,.,?,.,?,.,.
CCOc1ccccc1NC(=O)C(CC(C)C)NS(=O)(=O)c1ccc2c(c1)oc(=O)n2C (stereo unspecified),.,.,.,.,.,.
C=Cc1ccc(Cn2c(C(=O)O)c(CNCc3ccc(F)cc3)c3ccc(C)cc32)cc1,?,91,.,.,.,.
SMILES,OvCa metastasis,DRV1 agonist,TSG101-PTAP inh,GALK inh,B2AR arrestin ag,NTMT1 inhibitor
O=C(CCNS(=O)(=O)c1ccc2c(c1)CCN2C(=O)C1CC1)N1CCN(c2cccc(Cl)c2)CC1,.,60.6,.,.,.,.
CCOc1ccc(C2C(C(=O)Nc3ccccc3)=C(C)Nc3nc(SCc4cccc(OC)c4)nn32)cc1 (stereo unspecified),.,.,.,.,.,.
CCC(=O)Oc1cc(C(C)(C)C)cc2cc(-c3nc(-c4ccc(OC)cc4OC)no3)c(=O)oc12,.,.,.,.,.,.
O=C(NCCc1csc(-c2cccc(F)c2)n1)c1ccc(Br)o1,.,94,.,.,.,.
COc1cc(C(=O)NC2CCN(C)CC2)c(F)cc1Nc1ncc2c(n1)N(C1CCCC1)CC(F)(F)C(=O)N2C,/,/,/,/,/,28µM
C[C@@]1(C2CCCC2)Cc2cc(OCC(=O)O)c(Cl)c(Cl)c2C1=O,/,.,/,/,/,/
CCCCNC(=O)c1nn(C)c2c1CSc1ccccc1-2,.,.,.,.,.,79.4µM
Cc1ccccc1Nc1c(-c2c[nH]c3ccccc23)nc2ccccn12,.,.,.,.,.,.
CCOc1ccc(-n2c([C@@H](C)N(Cc3cccnc3)C(=O)Cc3ccc(F)c(C(F)(F)F)c3)nc3ncccc3c2=O)cc1,/,/,/,/,/,.
COc1ccccc1CNC(=O)Cc1csc2nc(-c3ccc(F)cc3)cn12,.,.,.,.,.,.
O=C(CC1(O)C(=O)N(CCc2ccccc2)c2ccc(Br)cc21)c1ccccc1 (stereo unspecified),.,60.3,.,.,.,.
COc1ccc(CCNC(=O)Cn2nc(C)c3c(C)n(-c4ccc(C)cc4)nc3c2=O)c(OC)c1,.,.,.,.,.,45µM
Cc1cc(C)n(-c2nc3ccccc3nc2Nc2cc(C(=O)O)ccc2C)n1,.,.,.,.,.,?
CSc1nn(Cc2cccc(Cl)c2)c(N(C(C)=O)C(C)=O)c1S(=O)(=O)c1ccccc1,.,76,.,.,.,.
COc1ccc(CNC(=O)c2cc3c(=O)n4cccc(C)c4nc3s2)cc1,.,.,.,.,.,.
Cc1ccc(C)c(N(C)C(=O)Cc2c(C(=O)O)[nH]c3ccc(Cl)cc23)c1,.,70.2,.,.,.,.
Cc1cccc(NC(=O)c2ccc3nc(CCc4ccccc4)oc3c2)c1C,.,.,.,.,.,.
CCOC(=O)c1noc2ncn(CC(=O)Nc3ccc(C)c(F)c3)c(=O)c12,.,76,.,.,.,.
O=C(CSc1nc2cc3ccccc3cc2[nH]1)Nc1ccc(F)cc1,.,65,.,.,.,.
CCCCCCCCCCCCCC[N+](C)(C)Cc1ccccc1,/,.,/,/,/,50µM
